# PubChem BioAssay (NCATS)
# Values joined by “and” are separate entries in the source; they are usually repeats but may differ in a detail not shown here. Equal values may be shown once. Inconclusive results are not listed. A call without a number means that no potency is given here. Values without a mark were called inactive. Active and inactive are the calls of the source. Calls follow the shape of the dose curve; as a rule, active = well fitted curve in the direction sought with a large enough effect; inconclusive = small, poorly fitted or top-dose-only effect, or another doubt; inactive = no such curve, though single readings can be large; an effect the other way counts as inactive or inconclusive.
# Key:
# SC27B = assay: qHTS profiling for inhibitors of Plasmodium falciparum proliferation (AID 504749); also: nearly all actives have a fitted effect of over 60% in size; conditions: P. falciparum in erythrocytes, SYBR Green DNA, 72 h; series mostly up to 28.7 µM
# Procedure, shortened: (§1)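 P. falciparum-infected erythrocytes (0.3% parasitemia, 2.5% hematocrit) incubated with compound 72 h at 37 C, 5% CO2. Parasite DNA detected by SYBR Green after lysis, overnight at room temperature; normalised to 0.29 uM artemisinin and DMSO.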
# TAB109 = assay: as above; conditions: P. falciparum in erythrocytes, SYBR Green DNA, 72 h; series mostly up to 28.7 µM
# Procedure, shortened: as §1
# TAB113 = assay: as above; conditions: P. falciparum in erythrocytes, SYBR Green DNA, 72 h; series mostly up to 28.7 µM
# Procedure, shortened: as §1
# TAB165 = assay: as above; conditions: P. falciparum in erythrocytes, SYBR Green DNA, 72 h; series mostly up to 28.7 µM
# Procedure, shortened: as §1
# W2 = assay: as above; conditions: P. falciparum in erythrocytes, SYBR Green DNA, 72 h; series mostly up to 28.7 µM
# Procedure, shortened: as §1
# CRL-7250 = normal cell line; assay: Cytotoxic Profiling of Annotated Libraries Using Quantitative High-Throughput Screening (AID 1296008); conditions: Five cell lines viability, CellTiter-Glo ATP luminescence, 48-72 h; max response: hits give low values; also: nearly all actives have a fitted effect of over 60% in size; also: potency is read from the fitted curve at half-maximal effect
# Procedure, shortened: (§2)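 Cells exposed to compounds for 48 or 72 hr at 37 degrees Celsius. Viability read as ATP-coupled luminescence with CellTiter-Glo after 10 min at room temperature.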
# HEK293 = assay: as above; conditions: Five cell lines viability, CellTiter-Glo ATP luminescence, 48-72 h; max response: hits give low values
# Procedure, shortened: as §2
# HaCat [1] = assay: as above; conditions: Five cell lines viability, CellTiter-Glo ATP luminescence, 48-72 h; max response: hits give low values
# Procedure, shortened: as §2
# KB-3-1 = assay: as above; conditions: Five cell lines viability, CellTiter-Glo ATP luminescence, 48-72 h; max response: hits give low values
# Procedure, shortened: as §2
# NIH3T3 [2] = assay: as above; conditions: Five cell lines viability, CellTiter-Glo ATP luminescence, 48-72 h; max response: hits give low values
# Procedure, shortened: as §2
# HEK293T = assay: qHTS assay to identify novel small-molecules to repurpose for Merkel cell carcinoma treatment (AID 1296009); conditions: MCC and control cell lines, CellTiter-Glo viability, 72 h; at 44.8 µM (top of the series) unless noted; also: nearly all actives have a fitted effect of over 60% in size; also: potency is read from the fitted curve at half-maximal effect
# Procedure, shortened: (§3)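 Cells were treated for 72 hr at 37 degree celsius with compounds in 8- or 11-point dose response. Viability was read by CellTiter-Glo luminescence, normalized to no-cell (cytotoxicity) and DMSO controls.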
# MCC-13 = assay: as above; conditions: MCC and control cell lines, CellTiter-Glo viability, 72 h; series mostly up to 46 µM
# Procedure, shortened: as §3
# MKL-1 = assay: as above; conditions: MCC and control cell lines, CellTiter-Glo viability, 72 h; series mostly up to 46 µM
# Procedure, shortened: as §3
# MKL-2 = assay: as above; conditions: MCC and control cell lines, CellTiter-Glo viability, 72 h; series mostly up to 46 µM
# Procedure, shortened: as §3
# UISO = assay: as above; conditions: MCC and control cell lines, CellTiter-Glo viability, 72 h; series mostly up to 46 µM
# Procedure, shortened: as §3
# WaGa = assay: as above; conditions: MCC and control cell lines, CellTiter-Glo viability, 72 h; series mostly up to 46 µM
# Procedure, shortened: as §3
# C33A = assay: Primary qHTS to identify gynecologic anti-cancer compounds using libraries of approved drugs and bioactive compounds (AID 1345084); conditions: Gynecologic cancer cell panel viability, ATPlite luminescence, 48 h; series mostly up to 57.5 µM; also: nearly all actives have a fitted effect of over 55% in size
# Procedure, shortened: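 Five-concentration response, 48 h; readout is ATP-driven luciferase luminescence.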
# HACAT [3] = assay: qHTS assay to identify novel small-molecules to repurpose for Merkel cell carcinoma treatment (AID 1296009); conditions: MCC and control cell lines, CellTiter-Glo viability, 72 h; at 44.8 µM (top of the series) unless noted; also: nearly all actives have a fitted effect of over 60% in size; also: potency is read from the fitted curve at half-maximal effect
# Procedure, shortened: as §3
# MCC-26 = assay: as above; conditions: MCC and control cell lines, CellTiter-Glo viability, 72 h; series mostly up to 46 µM
# Procedure, shortened: as §3
# NIH3T3 [4] = assay: as above; conditions: MCC and control cell lines, CellTiter-Glo viability, 72 h; at 44.8 µM (top of the series) unless noted
# Procedure, shortened: as §3
smiles,measurement,setting,value
Nc1cc(C(Cl)=C(Cl)Cl)c(S(N)(=O)=O)cc1S(N)(=O)=O,Potency,SC27B,inactive
same,Potency,TAB109,inactive
same,Potency,TAB113,inactive
same,Potency,TAB165,inactive
same,Potency,W2,inactive
same,max response,CRL-7250,-8.91%
same,outcome,HEK293,inactive
same,max response,HaCat [1],2.98% and -14%
same,max response,KB-3-1,-2.94% and -17.4%
same,max response,NIH3T3 [2],4.72% and -5.94%
same,outcome,HEK293T,inactive
same,Potency,MCC-13,inactive
same,Potency,MKL-1,inactive
same,Potency,MKL-2,inactive
same,Potency,UISO,inactive
same,Potency,WaGa,inactive
same,Potency,C33A,inactive
C[C@@H](c1ncncc1F)[C@](O)(Cn1cncn1)c1ccc(F)cc1F,max response,CRL-7250,-18.6%
same,max response,HEK293,-20.1%
same,outcome,HaCat [1],inactive
same,max response,KB-3-1,-4.61%
same,max response,NIH3T3 [2],-4.26%
same,outcome,HACAT [3],inactive
same,Potency,MCC-13,inactive
same,Potency,MCC-26,inactive
same,Potency,MKL-1,inactive
same,Potency,MKL-2,inactive
same,Potency,UISO,inactive
same,Potency,WaGa,inactive
CCOC(=O)C1=C(O)C(=O)N(Cc2ccccc2)C1,max response,CRL-7250,2.77%
same,max response,HEK293,-14.6%
same,max response,HaCat [1],2.45%
same,max response,KB-3-1,3.01%
same,outcome,NIH3T3 [2],inactive
same,Potency,MCC-13,inactive
same,Potency,MKL-1,inactive
same,Potency,MKL-2,inactive
same,outcome,NIH3T3 [4],inactive
same,Potency,UISO,inactive
same,Potency,WaGa,inactive
O=c1c(O)c(-c2cc(O)c(O)c(O)c2)oc2cc(O)cc(O)c12,max response,CRL-7250,3.08%
same,max response,HEK293,-2.69%
same,outcome,HaCat [1],inactive
same,max response,KB-3-1,2.62%
same,max response,NIH3T3 [2],-26.9%
same,outcome,HACAT [3],inactive
same,Potency,MCC-13,inactive
same,Potency,MKL-1,inactive
same,Potency,MKL-2,inactive
same,Potency,UISO,inactive
same,Potency,WaGa,inactive
CCOC(=O)C1=C[C@@H](OC(CC)CC)[C@H](NC(C)=O)[C@@H](N)C1,max response,CRL-7250,0.667%
same,max response,HEK293,-4.58%
same,max response,HaCat [1],1.74%
same,max response,KB-3-1,14.9% and 5.96%
same,outcome,NIH3T3 [2],inactive
same,Potency,MCC-13,inactive
same,Potency,MKL-1,inactive
same,Potency,MKL-2,inactive
same,outcome,NIH3T3 [4],inactive
same,Potency,UISO,inactive
same,Potency,WaGa,inactive
Oc1ccc(-c2nc(-c3ccc(F)cc3)c(-c3ccncc3)[nH]2)cc1,max response,CRL-7250,-11.9%
same,Potency,HEK293,11.8 µM (active)
same,max response,HaCat [1],-6.19%
same,outcome,KB-3-1,inactive
same,outcome,NIH3T3 [2],inactive
same,Potency,MCC-13,inactive
same,Potency,MCC-26,inactive
same,Potency,MKL-2,20.9 µM (active)
same,outcome,NIH3T3 [4],inactive
same,Potency,UISO,inactive
C[C@]12CCC(=O)C=C1CC[C@@H]1[C@H]2[C@@H](O)C[C@@]2(C)[C@H]1CC[C@]2(O)C(=O)CO,Potency,SC27B,inactive
same,Potency,TAB109,inactive
same,Potency,TAB113,inactive
same,Potency,TAB165,inactive
same,Potency,W2,inactive
same,max response,CRL-7250,-1.54%
same,outcome,HEK293,inactive
same,max response,HaCat [1],-4.53%
same,max response,KB-3-1,33.4%
same,outcome,NIH3T3 [2],inactive
same,outcome,HEK293T,inactive
same,Potency,MCC-13,inactive
same,Potency,MCC-26,inactive
same,Potency,MKL-1,inactive
same,Potency,MKL-2,inactive
same,outcome,NIH3T3 [4],inactive
same,Potency,UISO,inactive
same,Potency,WaGa,inactive
COc1c(O)cc2c(c1O)[C@@H]1O[C@H](CO)[C@@H](O)[C@H](O)[C@H]1OC2=O,outcome,CRL-7250,inactive
same,outcome,HEK293,inactive
same,max response,HaCat [1],-11.1% and -23.6%
same,max response,KB-3-1,6.75% and -4.18% and 5.95%
same,max response,NIH3T3 [2],-9.83% and 0.115%
same,outcome,HEK293T,inactive
same,Potency,MCC-13,inactive
same,Potency,MKL-1,inactive
same,Potency,MKL-2,inactive
same,Potency,UISO,inactive
same,Potency,WaGa,inactive
Oc1ccc2ccccc2c1SSc1c(O)ccc2ccccc12,max response,CRL-7250,-5.27%
same,max response,HEK293,-1.68%
same,outcome,HaCat [1],inactive; activator
same,max response,KB-3-1,9.23%
same,outcome,NIH3T3 [2],inactive
same,outcome,HACAT [3],inactive; activator
same,Potency,MCC-13,inactive
same,Potency,MCC-26,inactive
same,Potency,MKL-2,20.9 µM (active)
same,outcome,NIH3T3 [4],inactive
Cc1nc2n(c(=O)c1CCN1CCC(c3noc4cc(F)ccc34)CC1)CCCC2,Potency,SC27B,inactive
same,Potency,TAB109,inactive
same,Potency,TAB113,inactive
same,Potency,TAB165,inactive
same,max response,CRL-7250,0.174%
same,max response,HEK293,-10.6%
same,max response,HaCat [1],2.05% and 3.62%
same,max response,KB-3-1,0.624% and -4.98%
same,max response,NIH3T3 [2],-4.59% and 2.76%
same,Potency,MCC-13,inactive
same,Potency,MCC-26,inactive
same,Potency,MKL-1,inactive
same,Potency,MKL-2,inactive
same,Potency,UISO,inactive
same,Potency,WaGa,inactive
CC(C)[N+]1(C)[C@@H]2CC[C@H]1CC(OC(=O)C(CO)c1ccccc1)C2 (stereo partly drawn),max response,CRL-7250,2.83%
same,max response,HEK293,-4.08%
same,outcome,HaCat [1],inactive
same,max response,KB-3-1,9.75% and 15.3%
same,outcome,NIH3T3 [2],inactive
same,outcome,HACAT [3],inactive
same,Potency,MCC-13,inactive
same,Potency,MCC-26,inactive
same,Potency,MKL-1,inactive
same,outcome,NIH3T3 [4],inactive
same,Potency,UISO,inactive
same,Potency,WaGa,18.7 µM (active)
C[Se]CCC(N)C(=O)O (stereo not drawn),Potency,SC27B,inactive
same,Potency,TAB109,inactive
same,Potency,TAB113,inactive
same,Potency,TAB165,inactive
same,max response,CRL-7250,-3.1%
same,max response,HEK293,-11.1%
same,max response,HaCat [1],-19.1%
same,max response,KB-3-1,-9.75%
same,outcome,NIH3T3 [2],inactive
same,Potency,MCC-13,inactive
same,Potency,MKL-1,inactive
same,Potency,MKL-2,inactive
same,outcome,NIH3T3 [4],inactive [at 92 µM]
same,Potency,UISO,inactive
same,Potency,WaGa,inactive
